# In PubChem BioAssay (EPA / NIEHS):
# Inconclusive results are not listed. The source made the active and inactive calls. Rule for the calls: active = hit-call score of the fitted dose curve at least 0.9, where 1 is the maximum; inconclusive = response in the unintended direction; inactive = score below 0.9.
# Assay: ACEA_ER_AUC_viability: ACEA Biosciences xCELLigence Real-Time Cell Analysis on Estrogen Receptor Agonism for Viability (AID 2283782);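 note: hit means loss of impedance signal meaning reduced cell growth or viability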
# Outline: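 Continuous-exposure impedance cell analysis uses T-47D cells in charcoal-stripped serum, eight 1:4 dilutions topping at 100 uM final, biological duplicate. Area under the growth curve at 80 h is fitted against DMSO baseline.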
SMILES,AC50,outcome
CSc1ccc(O)cc1C,16.2 µM (active),
FC(F)(F)C(F)(F)C(F)(F)C(F)(F)C(F)(F)C(F)(F)C(F)(F)CCI,,inactive
C=CCOC(=O)CC(C)C,,inactive
COC(=O)c1ccc(C=O)cc1,,inactive
N#CCCOCCC#N,,inactive
CCC(C)CO (stereo unspecified),74.7 µM (active),
CCCCCC/C=C/CCCCCCCC(=O)O,50 µM (active),
NC(=O)C(F)(F)C(F)(F)C(F)(F)C(F)F,,inactive
CCn1c2ccccc2c2ccccc21,66.3 µM (active),
O=C1C=CC(=O)N1c1ccc(Cc2ccc(N3C(=O)C=CC3=O)cc2)cc1,25.1 µM (active),
O=C(O)C(F)(F)C(F)(F)C(F)(F)OC(F)(C(F)(F)F)C(F)(F)F,,inactive
